This is a sample that favours compounds with a hit; in the whole collection about 2.4% have one here.
Nrf2 block = Nrf2 pathway inhibition; A549 ARE-Fluc reporter, luciferase luminescence, 18-24 h; Potency, µM (series often up to 46 µM), without a hit: at the highest dose activity change, negative = inhibition, most hits filed as inhibitors; hit rate 2.1% among 360,000; also: % is scaled to controls: 0 for no effect and ±100 for the full control effect; nearly all actives have a fitted effect of over 60% in size
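A549 ARE_Fluc cells (5000/well, 5% FBS OPTI-MEM) pre-incubated 2 h, then treated with compounds 18-24 h at 37C/5% CO2 in concentration-response. CellTiter-Fluor viability read first; BugLite luciferase luminescence after 15 min at room temperature gives Nrf2 activity.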
PINK1 modulator = changes PINK1 expression; AID 624263; PINK1 immunofluorescence, high-content cytometry, 24 h; Potency, µM (doses to about 76.6 µM), for the others: top-dose activation (PINK1 increase), actives largely listed as activators; hit rate 0.2% among 410,000; active = well fitted activation curve with a large enough effect; inconclusive = small, poorly fitted or top-dose-only effect; cell line not stated here; also: % of control where 0% means no effect; nearly all actives have a fitted effect of over 65% in size
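Readout is PINK1 immunofluorescence, quantified alongside mitochondrial, cell and nuclear markers by laser-scanning microplate cytometry. Cells from a stable line were exposed to compound titrations (5 concentrations) for 24 hours, with CCCP controls.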
Epigenetic reg = derepresses silenced GFP reporter in murine cells; murine LDR cells, GFP reporter derepression, 30 h; hit rate 0.2% among 280,000; Potency, µM (highest dose often 53.9 µM), for the others: top-dose GFP activation, hits mostly activators; also: % of control where 0% means no effect; nearly all actives have a fitted effect of over 60% in size
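Reporter derepression read as number of fluorescent GFP-positive objects, 20-120 um in size, counted by laser-scanning cytometer. Mouse LDR line with an epigenetically silenced CMV-GFP locus; compound incubation 30 h, 37 C.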
Nrf2 activator = activates Nrf2 signaling; hit rate 0.31% among 410,000; AREc32 ARE-luciferase reporter (MCF7-derived line), luminescence, 24 h; Potency, µM (highest dose often 46.1 µM), for inactives: at the highest dose activation, usual class: activators; also: % of control where 0% means no effect; nearly all actives have a fitted effect of over 65% in size
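Quantitative high-throughput format: AREc32 reporter cells, 1000 per well, received compound by pin transfer and were incubated 24 hr at 37 deg C, 5% CO2, before Steady-Glo luminescence detection.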
A549 tox-1 = kills or reduces viability of A549 cells in Nrf2 counter-screen | A549 ARE-Fluc cells, CellTiter-Fluor viability, 18-24 h | Potency, µM (doses to about 46 µM), for inactives: at the top dose activity change, negative = cytotoxicity, hits mostly inhibitors | hit rate 0.16% among 390,000 | AID 504648; also: % is scaled to controls: 0 for no effect and ±100 for the full control effect
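Cytotoxicity counterscreen: CellTiter-Fluor fluorescence was measured in A549 ARE_Fluc cells after 18-24 h of compound exposure in a concentration series. The subsequent BugLite luminescent read reports ARE-luciferase activity.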
FLuc counter 3 = blocks purified firefly luciferase in Nrf2 counterscreen | shares compounds with Nrf2 block | purified firefly luciferase, luminescence inhibition | Potency, µM (titrated, usually from 57.5 µM), for the others: at the highest dose activity change, negative = inhibition, most hits filed as inhibitors | hit rate 4% among 1,400 | AID 720522; also: % is scaled to controls: 0 for no effect and ±100 for the full control effect; nearly all actives have a fitted effect of over 65% in size
Target sequence (P08659 whole entry, looked up): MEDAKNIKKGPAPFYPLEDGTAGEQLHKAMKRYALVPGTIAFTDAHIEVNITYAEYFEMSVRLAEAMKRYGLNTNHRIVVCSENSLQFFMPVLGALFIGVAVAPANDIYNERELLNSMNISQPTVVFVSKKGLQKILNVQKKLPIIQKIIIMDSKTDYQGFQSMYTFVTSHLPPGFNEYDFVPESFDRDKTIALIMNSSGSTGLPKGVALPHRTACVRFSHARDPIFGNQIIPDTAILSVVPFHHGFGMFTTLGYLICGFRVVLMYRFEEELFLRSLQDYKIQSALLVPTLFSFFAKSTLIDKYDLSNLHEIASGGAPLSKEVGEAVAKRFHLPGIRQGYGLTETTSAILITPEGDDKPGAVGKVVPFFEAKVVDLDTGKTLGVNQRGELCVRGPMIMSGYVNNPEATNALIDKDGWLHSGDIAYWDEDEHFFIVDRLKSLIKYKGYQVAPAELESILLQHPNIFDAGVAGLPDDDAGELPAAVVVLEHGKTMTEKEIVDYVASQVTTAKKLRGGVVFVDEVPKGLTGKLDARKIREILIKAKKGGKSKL
A549 tox-2 = toxic to A549 ARE-Fluc cells in Nrf2 counterscreen; Potency, µM (top dose mostly 46.1 µM), without a hit: at the highest dose activity change, negative = cytotoxicity, most hits filed as inhibitors; shares compounds with Nrf2 block; A549 ARE-Fluc cells, cytotoxicity counterscreen; hit rate 2% among 1,400;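 also: cells exposed to compounds for 18 to 24 hours; % is scaled to controls: 0 for no effect and ±100 for the full control effect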
ARE-Fluc inh = reduces Nrf2 ARE reporter signal in A549 cells | shares compounds with Nrf2 block | A549 ARE-firefly luciferase reporter, luminescence | Potency, µM (highest dose often 46.1 µM), for the others: top-dose activity change, negative = inhibition, actives largely listed as inhibitors | hit rate 74% among 1,400; also: % is scaled to controls: 0 for no effect and ±100 for the full control effect; nearly all actives have a fitted effect of over 65% in size
* marks the source's active call; other numbers are inactive results; ? = inconclusive; . = no result shown; [ ] = dose if it differs, or a comment. Unless noted, calls follow the shape of the dose curve; as a rule, active = well fitted curve in the direction sought with a large enough effect; inconclusive = small, poorly fitted or top-dose-only effect, or another doubt; inactive = no such curve, though single readings can be large; an effect the other way counts as inactive or inconclusive. Potency is read from the fitted curve at half-maximal effect.

SMILES	Nrf2 block	PINK1 modulator	Epigenetic reg	Nrf2 activator	A549 tox-1	FLuc counter 3	A549 tox-2	ARE-Fluc inh
CCOC(=O)c1c(Nc2ccc(Cl)cc2)sc(/C=C2\C=Nc3ccccc32)c1O	1.5µM*	10µM*	7.1µM*	0%	-7%[1.84 µM]	-27%	?	4.1µM*
CC(=O)N(C)c1ccc(OCC(O)Cn2c(C)nc3ccccc32)cc1 (configuration not stated)	9.2µM*	-1%	-1%	0%	-18%	1%	7%	?
COC(=O)C1CCN(c2nc(CN(C)C3CCOC3)nc3cc(OC)c(OC)cc23)CC1 (configuration not stated)	.	2%	.	.	.	.	.	.
Cc1cc(Nc2ccc(Br)c(C)c2)n2nc(-c3ccco3)nc2n1	.	0%	-3%	6%	-6%	.	.	.
OC1CCN(Cc2ccc3c(c2)CN(Cc2ccc(Oc4ncccn4)cc2)CCO3)CC1	.	2%	.	.	.	.	.	.
C=CCn1c(NCCc2ccccc2)nc2c1c(=O)n(C)c(=O)n2C	9.2µM*	-1%	-1%	0%	-9%	2%	4%	.
NC(=O)c1c(-c2ccc(Cl)cc2Cl)csc1NC(=O)Cc1ccccc1	2.6µM*	11%	2%	2%	-14%	-18%	1%	5.2µM*
CC(=O)c1ccc(N2CCN(Cc3cc(=O)n4c(-c5ccccc5)csc4n3)CC2)cc1	?	-1%	.	7%	2%	.	.	.
COc1ccc(N2CCN(C(=O)C3CCN(S(=O)(=O)c4cccc5nonc45)CC3)CC2)cc1	.	2%	1%	3%	1%	.	.	.
COc1ccc(Oc2nc3c(c(=O)n(C)c(=O)n3C)n2Cc2cccc(OC)c2)cc1	-6%	5%	3%	0%	-1%	.	.	.
Cc1ccc(CNc2nc(CN3CCNC(=O)C3)nc3ccccc23)o1	.	0%	.	.	.	.	.	.
COc1ccccc1NS(=O)(=O)c1cc(NC(=O)CCC(=O)c2cccs2)ccc1Cl	8.2µM*	-2%	0%	0%	-17%	-5%	-1%	?
CCN1/C(=C/c2ccc3ccccc3[n+]2CCCS(=O)(=O)[O-])C=Cc2cc(C)ccc21	-19%	0%	.	0%	?	.	.	.
COc1ccccc1CN1CCC2(CC1)c1ccccc1[C@@H](NC(=O)c1ccco1)[C@@H]2OC	.	-1%	.	.	.	.	.	.
CC1CC(C)C[N+](=C2C=C(N3CCCC3)CC(C)(C)C2)C1 (configuration not stated)	5.2µM*	?	5%	0%	?	-3%	-28%	.
COc1ccc(CC(=O)Nc2cc(S(=O)(=O)N3CCCCC3)ccc2C)cc1OC	4.1µM*	2%	0%	2%	?	1%	-6%	7.3µM*
Cc1oc(-c2ccccc2F)nc1CSCC(=O)N1CCN(c2ccccc2)CC1	7.3µM*	-1%	1%	0%	-22%	2%	-8%	12µM*
CC(Oc1ccc(Cl)cc1Cl)C(=O)Nc1ccc2oc(-c3ccncc3)nc2c1 (configuration not stated)	4.6µM*	6%	0%	0%	?	3%	-16%	8.2µM*
COc1ccc(CNc2nc3c(c(=O)n(Cc4ccc(Cl)cc4)c(=O)n3C)n2C)cc1	9.2µM*	-2%	0%	0%	?	0%	-19%	13µM*
O=S(=O)(c1ccccc1C(F)(F)F)N1CCN(c2nc(-c3cccs3)nc3ccccc23)CC1	-1%	0%	.	.	13%	.	.	.
Cc1cc(C)c2nc(NNC(=O)c3ccc(S(=O)(=O)N4CC(C)CC(C)C4)cc3)sc2c1 (configuration not stated)	?	11%	5%	4%	-11%	.	.	.
CCCN1CCN(CCCNC(=S)Nc2ccc3nc(N4CCN(CC)CC4)cc(C)c3c2)CC1	16%	2%	-4%	0%	?	.	.	.
